Source: publication PMC9911399, “Two distinct binding modes provide the RNA-binding protein RbFox with extraordinary sequence specificity”
Numbering of substitutions follows the chain as printed; changes in the protein carry UniProt numbers. Whole data set: some 16,000 sequences, median “ka relative to ugcaugu” near 0.096, cut for the highest 2% near 0.35. For the sample, the highest values were picked, then their nearest neighbours and some sequences at random.

T1: RBFOX1 RRM RbFoxmut (Fox-RRM*) (Homo sapiens, UniProt Q9NWB1 109-208, R118D;E147R;N151S;E152T)
T1 sequence: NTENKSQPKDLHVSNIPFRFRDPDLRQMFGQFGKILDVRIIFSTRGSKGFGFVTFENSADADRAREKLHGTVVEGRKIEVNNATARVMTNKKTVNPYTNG

B1: ACGUCCU (DNA:RNA)
RNA: GGGAGACCGGAAUUCAGAUUGUCCACGUCCUUUAAAUCCCGUCGUAGCCACCA
DNA 1: CAATCTGAATTCCGGTCTCCC
DNA 2: TGGTGGCTACGACGGGATT
B2: AACCAGA (DNA:RNA)
RNA: B1 RNA with C26A, G27C, U28C, C29A, C30G, U31A
DNA 1: CAATCTGAATTCCGGTCTCCC
DNA 2: TGGTGGCTACGACGGGATT
B3: CAAACUC (DNA:RNA)
RNA: B1 RNA with A25C, C26A, G27A, U28A, C30U, U31C
DNA 1: CAATCTGAATTCCGGTCTCCC
DNA 2: TGGTGGCTACGACGGGATT
B4: AGAAGAU (DNA:RNA)
RNA: B1 RNA with C26G, G27A, U28A, C29G, C30A
DNA 1: CAATCTGAATTCCGGTCTCCC
DNA 2: TGGTGGCTACGACGGGATT
B5: UCCCCGG (DNA:RNA)
RNA: B1 RNA with A25U, G27C, U28C, C30G, U31G
DNA 1: CAATCTGAATTCCGGTCTCCC
DNA 2: TGGTGGCTACGACGGGATT
B6: AAAAAGC (DNA:RNA)
RNA: B1 RNA with C26A, G27A, U28A, C29A, C30G, U31C
DNA 1: CAATCTGAATTCCGGTCTCCC
DNA 2: TGGTGGCTACGACGGGATT
B7: AAAUUGC (DNA:RNA)
RNA: B1 RNA with C26A, G27A, C29U, C30G, U31C
DNA 1: CAATCTGAATTCCGGTCTCCC
DNA 2: TGGTGGCTACGACGGGATT
B8: GCGCACG (DNA:RNA)
RNA: B1 RNA with A25G, U28C, C29A, U31G
DNA 1: CAATCTGAATTCCGGTCTCCC
DNA 2: TGGTGGCTACGACGGGATT
B9: ACGUCCG (DNA:RNA)
RNA: B1 RNA with U31G
DNA 1: CAATCTGAATTCCGGTCTCCC
DNA 2: TGGTGGCTACGACGGGATT
B10: GUCCACG (DNA:RNA)
RNA: B1 RNA with A25G, C26U, G27C, U28C, C29A, U31G
DNA 1: CAATCTGAATTCCGGTCTCCC
DNA 2: TGGTGGCTACGACGGGATT
B11: GCACGAG (DNA:RNA)
RNA: B1 RNA with A25G, G27A, U28C, C29G, C30A, U31G
DNA 1: CAATCTGAATTCCGGTCTCCC
DNA 2: TGGTGGCTACGACGGGATT
B12: CGCACCG (DNA:RNA)
RNA: B1 RNA with A25C, C26G, G27C, U28A, U31G
DNA 1: CAATCTGAATTCCGGTCTCCC
DNA 2: TGGTGGCTACGACGGGATT
B13: GCACGUG (DNA:RNA)
RNA: B1 RNA with A25G, G27A, U28C, C29G, C30U, U31G
DNA 1: CAATCTGAATTCCGGTCTCCC
DNA 2: TGGTGGCTACGACGGGATT
B14: GCACGUA (DNA:RNA)
RNA: B1 RNA with A25G, G27A, U28C, C29G, C30U, U31A
DNA 1: CAATCTGAATTCCGGTCTCCC
DNA 2: TGGTGGCTACGACGGGATT
B15: GCACGCG (DNA:RNA)
RNA: B1 RNA with A25G, G27A, U28C, C29G, U31G
DNA 1: CAATCTGAATTCCGGTCTCCC
DNA 2: TGGTGGCTACGACGGGATT
B16: GCACGAA (DNA:RNA)
RNA: B1 RNA with A25G, G27A, U28C, C29G, C30A, U31A
DNA 1: CAATCTGAATTCCGGTCTCCC
DNA 2: TGGTGGCTACGACGGGATT
B17: ACGCACG (DNA:RNA)
RNA: B1 RNA with U28C, C29A, U31G
DNA 1: CAATCTGAATTCCGGTCTCCC
DNA 2: TGGTGGCTACGACGGGATT
B18: GCACGUC (DNA:RNA)
RNA: B1 RNA with A25G, G27A, U28C, C29G, C30U, U31C
DNA 1: CAATCTGAATTCCGGTCTCCC
DNA 2: TGGTGGCTACGACGGGATT
B19: CCGCACG (DNA:RNA)
RNA: B1 RNA with A25C, U28C, C29A, U31G
DNA 1: CAATCTGAATTCCGGTCTCCC
DNA 2: TGGTGGCTACGACGGGATT
B20: UGCUUUG (DNA:RNA)
RNA: B1 RNA with A25U, C26G, G27C, C29U, C30U, U31G
DNA 1: CAATCTGAATTCCGGTCTCCC
DNA 2: TGGTGGCTACGACGGGATT

Target: T1, RBFOX1 RRM RbFoxmut (Fox-RRM*)
Assay: EMSA; HiTS-Eq, 1 nM pool, 10 min; buffer printed only for the single-RNA assays: 10 mM Tris pH 7.5, 150 mM NaCl, 3.4 mM EDTA, 0.001% NP-40, 30 C
Settings: tags: His6 N-terminal (pET28a); label: 5' 32P
Method in brief: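 A pool of RNA with 7 randomized nucleotides, 5′-radiolabelled and with DNA-annealed flanks, was equilibrated at 1 nM for 10 min in 50 µL with purified RbFox RRM, wild type or mutant, across increasing protein concentrations. Free RNA was separated by 8% native PAGE, excised, reverse-transcribed, barcoded by PCR and sequenced. Relative association constants were obtained from read-count changes of each RNA species versus the control reaction and normalised to the cognate motif.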

| Binder | binding signal |
| --- | --- |
| B1 | 0.0891 KA relative to UGCAUGU |
| B2 | 0.107 KA relative to UGCAUGU |
| B3 | 0.0603 KA relative to UGCAUGU |
| B4 | 0.0749 KA relative to UGCAUGU |
| B5 | 0.0768 KA relative to UGCAUGU |
| B6 | 0.0699 KA relative to UGCAUGU |
| B7 | 0.0959 KA relative to UGCAUGU |
| B8 | 0.397 KA relative to UGCAUGU |
| B9 | 0.121 KA relative to UGCAUGU |
| B10 | 0.114 KA relative to UGCAUGU |
| B11 | 0.405 KA relative to UGCAUGU |
| B12 | 0.17 KA relative to UGCAUGU |
| B13 | 0.324 KA relative to UGCAUGU |
| B14 | 0.382 KA relative to UGCAUGU |
| B15 | 0.184 KA relative to UGCAUGU |
| B16 | 0.256 KA relative to UGCAUGU |
| B17 | 0.354 KA relative to UGCAUGU |
| B18 | 0.117 KA relative to UGCAUGU |
| B19 | 0.236 KA relative to UGCAUGU |
| B20 | 0.179 KA relative to UGCAUGU |
